According to PubChem BioAssay (NCI):
This is part of a sample that, as a whole, favours compounds with a hit. Of some 83,000 tested, about 20% had one in any assay.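 Cell lines were cultured in 96-well plates, exposed to a single compound concentration, and assessed for percent growth 48 hours later.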 Values without a mark were called inactive. Active and inactive are the calls of the source. The calls were made as follows: active = growth percent below 10; inactive = the rest.

Key:
Test in all cases: NCI-60 one-dose screen, 48 h (100 = growth as untreated, 0 = no growth, -100 = all killed)
Conditions in all cases: 10 µM unless noted
NCI/ADR-RES ovarian = tested on: NCI/ADR-RES ovarian
T-47D breast = tested on: T-47D breast
BT-549 breast = tested on: BT-549 breast
MDA-MB-435 melanoma = tested on: MDA-MB-435 melanoma
SW-620 colon = tested on: SW-620 colon
MCF7 breast = tested on: MCF7 breast
HCT-116 colon = tested on: HCT-116 colon
KM12 colon = tested on: KM12 colon
HCC-2998 colon = tested on: HCC-2998 colon

Structure (SMILES)	growth (NCI/ADR-RES ovarian)	growth (T-47D breast)	growth (BT-549 breast)	growth (MDA-MB-435 melanoma)	growth (SW-620 colon)	growth (MCF7 breast)	growth (HCT-116 colon)	growth (KM12 colon)	growth (HCC-2998 colon)
O=c1[nH]cc(N(CCCl)CCCl)c(=O)[nH]1	66.3%	53%	81.5%	86.5%	71.8%	53.1%	78.8%	86.5%	
CC(=O)OC1C(OC/C2=C/C3[C@@H](C(C)C)CC=C(C)[C@@H]3CC(OC(=O)/C=C/c3cn(C)cn3)[C@]3(C)C=C[C@@]2(O)O3)OCC(O)C1O (stereo partly specified)	80.8%	23%	-14.3% (active)	-52.3% (active)	35.8%	13.5%	4.11% (active)	14.1%	-44.1% (active)
C/C(=C\c1cc(C(F)(F)F)nn1CCNC(=O)OC(C)(C)C)[C@@H]1C[C@@H]2O[C@]2(C)CCC[C@H](C)[C@H](O)[C@@H](C)C(=O)C(C)(C)[C@@H](O)CC(=O)O1	28%	57.8%	73.2%	-27.6% (active)	34.7%	31.2%	23.3%	20.3%	
O=C1C2C(C(=O)[N]1[Hg][c]1cccs1)C1(Cl)C(Cl)=C(Cl)C2(Cl)C1(Cl)Cl (stereo unspecified)	21%	-78.5% (active)	-1.18% (active)	7.41% (active)	-40.4% (active)	-13.1% (active)	-31.9% (active)	87.3%	
COc1cc(C=Nc2cc(Cl)cc(Cl)c2)ccc1N(CCCl)CCCl	85.2%	95.4%	85.4%	95.5%	75.5%	84.2%	90.4%	51.1%	
Oc1ccc2c3c1OC1[C@@H](O)CC[C@@]4(O)[C@@H](C2)N(CC2CCC2)CC[C@]314 (stereo partly specified)	102%	100%	106%	101%	104%	92.5%	99.2%	104%	
O=C1C(Cl)=C(N2CCOCC2)C(=O)c2ccccc21	90.9%	-23% (active)	106%	67%	-16.5% (active)	93.4%		102%	
CC(CC1CCCCC1)NCc1ccccc1 (stereo unspecified)	93.7%	102%	97.7%	103%	94%	96.4%	96.6%	101%	
Cc1cc(C)cc(Nc2nc3c(s2)CC[C@@]2(C)C3=CC[C@@H]3[C@@H]2CC[C@]2(C)C(=O)CC[C@@H]32)c1	74.5%	28.9%	47.2%	72.8%	37.8%	16.9%	6.21% (active)	55.5%	
C[C@]12CC[C@H]3[C@@H](CC4SC(N)=NC45C/C(=N/NC(N)=O)CC[C@]35C)[C@@H]1CCC2=O (stereo partly specified)	-5.32% (active)	-21% (active)	107%	-58.8% (active)	-59.2% (active)	-55.6% (active)	6.35% (active)	20.5%	63.9%
N#CC1C(C#N)C2CCC1C1C2N1c1ccccc1 (stereo unspecified)	111%	108%	98.1%	107%	100%	101%	95.1%	102%	
CCCCC1(CCC)C(=O)NC(=S)NC1=O	102%	92.3%	107%	116%	109%	95.7%	99.2%	109%	
C[CH2][Sn]([Cl])([Cl])[CH2]C.Oc1ccccc1C=NCCN=Cc1ccccc1O	106%	90%	117%	108%	99.7%	131%	112%	106%	
CCCCCCC(=O)NC1=C(N2CC2)C(=O)C(NC(=O)CCCCCC)=C(N2CC2)C1=O	60.1%	11.4%	28%	13.4%	56.9%	19.1%	-14.1% (active)	48.8%	
C=C1C[C@](OC)([C@H](O)C(=O)N[C@@H](OC)[C@@H]2C[C@@H](O)C(C)(C)[C@@H](C[C@@H](COC)OC)O2)O[C@H](C)[C@@H]1C	-42.3% (active)	-7.29% (active)	-59.9% (active)	-83.3% (active)	-64.3% (active)	-52.6% (active)	-16.7% (active)	-41.8% (active)	
Clc1ccc(N2COOC3(OOC2)C2CC4CC(C2)CC3C4)cc1	-13.3% (active)	49.1%	68.7%	53.1%	75.3%	71.7%	50.4%	36%	102%
CC[C@H](C)[C@@H]1OC(=O)C(C)(C)[C@H](O)[C@H](Cc2ccccc2)OC(=O)[C@H](C(C)C)OC(=O)[C@@H](NC(=O)c2cccc(NC=O)c2O)[C@@H](C)OC1=O	53.4%	33.2%	53.8%	53.2%	60.8%	40%	36.5%	53.5%	
COc1ccc(C2=CC(c3ccc(OC)c(OC)c3)c3c(c4ccccc4oc3=O)O2)cc1OC (stereo unspecified)	29%	35%	-4.49% (active)	-72.9% (active)	18.5%	11.8%	24.2%	16.2%	
COc1cc2ncnc(Nc3ccc(F)c(Cl)c3)c2cc1OCC(=O)N1CCN(C)CC1	86.7%	70%	89.6%	102%	105%	80.4%	91.3%	96.4%	
CC(=O)O[C@H](C[C@H](C(C)C)N(C)C(=O)[C@@H](NC(=O)[C@H]1CCCCN1C)C(C)C)c1nc(C(=O)NC2CCC(C(=O)O)CC2)cs1 (stereo partly specified)	96.8%	50.4%	45.6%	-28.9% (active)	32.6%	18.5%	34.8%	39.2%	
COc1ccc(NC([Se])=NC23CC4CC(CC(C4)C2)C3)cc1	1.9% (active)	-11.7% (active)	11.3%	20%	2.24% (active)	11.4%	1.65% (active)	5.4% (active)	
CC[S][Hg][Cl]	106%	122%	111%	98.7%	106%	93.3%	106%	107%	
CC12CCC3C(CCC4Cc5[nH]c6ccccc6c5CC43C)C1CCC2O (stereo unspecified)	38.4%	29.2%	60.4%	-25.2% (active)	11.5%	5.13% (active)	23.3%	23.3%	
CC(=O)OC1CCC2(C)C(CCC3C2CC(=O)C2(C)C3CC(Sc3ccc(N(CCCl)CCCl)cc3)C2C(C)=O)C1 (stereo unspecified)	74.7%	66.7%	80.8%	105%	68.4%	74.2%	72%	32.6%	
COc1cc2c(cc1OCc1ccccc1)C(CC(C)C)=[N+](C)CC2	101%	58.4%	44%	96.6%	93.7%	73.4%	85.2%	78.8%	
Brc1ccc2c(c1)c(-c1nc(-c3c[nH]c4ncccc34)cs1)cn2CCN1CCOCC1	50.3%	1.14% (active)	77.6%	85.7%	85.8%	18.3%	68.1%	40.3%	88.7%
Cc1cnc(/C=C/C(=O)O)cc1-c1cc2c(cc1C)C(C)(C)CCC2(C)C	78.7%	80.3%	69%	83.8%	86.6%	21.8%	57.2%	57.3%	
CC1(C)N=C(N)N=C(N)N1c1ccc(CCCCc2ccc(Cl)c(S(=O)(=O)F)c2)c(Cl)c1	55.6%	42.3%	24.7%	24.6%	24.4%	19.1%	19.6%	15.2%	23.7%
O=C1CNC(c2ccccc2)c2cc(Cl)ccc2N1 (stereo unspecified)	100%	88.4%	122%	108%	97.2%	97.8%	97%	91.2%	106%
C[C@]12CCc3sc(-c4cccc(F)c4)nc3C1=CC[C@@H]1[C@@H]2CC[C@]2(C)C(=O)CC[C@@H]12	68.3%	3.07% (active)	23.2%	49.2%	3.81% (active)	10.8%	0.513% (active)	46.5%	79.5%
